# High-throughput results (PubChem)
# HP1b chromo inh: HTS for Inhibitors of HP1-beta Chromodomain Interactions with Methylated Histone Tails. AlphaScreen HP1-beta / biotin-H3K9me3 peptide binding. 0.56% of 390,000 active. Chromobox protein homolog 1 (Homo sapiens), P83916. Potency, µM (highest dose often 114 µM), for the others: at the top dose activity change, negative = inhibition, actives largely listed as inhibitors; note: nearly all actives have a fitted effect of over 70% in size
#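 Compound inhibition of the preformed complex between 50 nM HP1-beta and 50 nM biotinylated H3K9me3 peptide was read by AlphaScreen. Buffer was PBS pH 7.4 with 0.01% Tween-20. Incubations ran 30 min at room temperature, with 10 ug/mL donor/acceptor beads.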
# JMJD2A Tudor inh: qHTS Assay for Inhibitors of JMJD2A-Tudor Domain; AID 504339, 2011; Potency, µM (titrated, usually from 114 µM), inactives show at the highest dose activity change, negative = inhibition, actives largely listed as inhibitors; AlphaScreen JMJD2A-Tudor / H3K4me3 peptide binding; Lysine-specific demethylase 4A (Homo sapiens), O75164; 4.4% of 390,000 active; note: % is set by controls: 0 for no effect and ±100 for the full control effect; nearly all actives have a fitted effect of over 50% in size
# Sfp PPTase inh: qHTS Assay for Inhibitors of Bacillus subtilis Sfp phosphopantetheinyl transferase (PPTase) | 4'-phosphopantetheinyl transferase ffp (Bacillus subtilis), Q9F4F7 | Biochemical Sfp PPTase activity, qHTS | Potency, µM, for the others: largest response in the series, negative = inhibition, most hits filed as inhibitors | 3.5% of 310,000 active | AID 1490, 2009;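 note: the enzyme is Sfp with the accession as filed and its product quenches rhodamine fluorescence; 0% = enzyme reaction without inhibitor and -100% = no enzyme wells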
#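 Step 1, compound plus 15 nM Sfp-PPTase, 15 min, room temperature. Step 2, add rhodamine-CoA (5 uM) and BHQ-2-YbbR (12.5 uM). Step 3, read 525/598 nm fluorescence at 0 and 30 min.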
# BAZ2B inh: qHTS Assay for Inhibitors of BAZ2B; AlphaScreen BAZ2B-H3K14Ac peptide displacement; 4.4% of 360,000 active; Bromodomain adjacent to zinc finger domain protein 2B (Homo sapiens), Q9UIF8; AID 504333, 2011; Potency, µM (titrated, usually from 114 µM), without a hit: at the top dose activity change, negative = inhibition, hits mostly inhibitors; note: % is set by controls: 0 for no effect and ±100 for the full control effect; nearly all actives have a fitted effect of over 60% in size
#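 Protein-peptide AlphaScreen: BAZ2B 50 nM, b-H3K14Ac 50 nM, 1x PBS pH 7.4 + 0.01% Tween-20. Preincubation 30 min RT; cpd 30 min RT (top 110 uM); beads 20 min RT, light-protected.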
# G9a inh: qHTS Assay for Inhibitors of Histone Lysine Methyltransferase G9a; Potency, µM (doses to about 102 µM), inactives show at the highest dose activity, negative = inhibition, hits mostly inhibitors; Histone-lysine N-methyltransferase EHMT2 (Homo sapiens), Q96KQ7; 8.8% of 350,000 active; AID 504332, 2011; G9a H3K9 monomethylation, AlphaScreen, 2 h; note: % is set by controls: 0 for no effect and ±100 for the full control effect; nearly all actives have a fitted effect of over 75% in size
#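 Enzyme 20 nM + cpd, 15 min RT; add b-H3K9 pep 500 nM / SAM 20 uM; 2 h RT; anti-H3K9me1 Ab 0.5 ug/mL + SA donor / anti-rabbit acceptor beads 20 ug/mL each, 10 min; AlphaScreen read.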
# * hit, by the source's call; u = inconclusive; x = not tested or not shown; ! = not active in a repeat; [ ] = another dose, or the depositor's remark. Most compounds without a hit are left out; they make up all but 12% or so of the library. Calls come from the whole dose curve; as a rule, active = well fitted curve in the direction sought with a large enough effect; inconclusive = small, poorly fitted or top-dose-only effect, or another doubt; inactive = no such curve, though single readings can be large; an effect the other way counts as inactive or inconclusive. Potency is the fitted concentration of half-maximal effect.
SMILES,HP1b chromo inh,JMJD2A Tudor inh,Sfp PPTase inh,BAZ2B inh,G9a inh
CCN(C(=O)c1cc2c(Cl)nc3ccccc3c2s1)c1cccc(Cl)c1,27.1%,-5.7%,x,-3.5%,-0.9%[59 µM]
O=C(OCC(=O)N1CCC(Cc2ccccc2)CC1)c1ccccc1NCCO,28.8%,12.6%,x,13.2%,-7.3%
CCN1CCC[C@H]1CNC(=O)c1c(O)c(Cl)cc(Cl)c1OC,36.8%,u,10.6%,-24.4%,8.91µM*!
COc1ccc(S(=O)(=O)N(CC(=O)NCCC(C)C)c2ccccc2)cc1OC,15.1%,-18.1%,22.4%,7.7%,-4.4%
S=C(NCCCc1cnc[nH]1)NCCN(Cc1ccc(Cl)c(Cl)c1)c1ccc(Br)cn1,x,56.2µM*,x,x,x
CCCOc1ccccc1/C=C(\C#N)C(=O)Nc1cccc(C)n1,28.0%,-7.5%,-6.9%,5.1%,20µM*
CCC1Oc2ccc(C)cc2N(CC(=O)N2CCN(c3ccc(F)cc3)CC2)C1=O (configuration not stated),13.5%,u,-5.7%,-23.0%,44.7µM*
CCCn1ccc2c(OCC(=O)Nc3cc(C)ccc3C)cccc2c1=O,54.4%,-8.8%,x,7.4%,0.5%[59 µM]
O=C(COc1ccccc1)Nc1ccc(Cl)cc1Cl,x,x,1.8%,9.6%,x
CCOC(=O)CNC(=O)c1sc2nc(C)cc(C)c2c1N,49.8%,16.8%,7.3%,-0.7%,50.1µM*
Nc1nc(SCC(=O)C23CC4CC(CC(C4)C2)C3)n[nH]1,30.5%,-17.3%,-11.3%,0.5%,35.5µM*
COc1ccc(NS(=O)(=O)c2cc(NS(=O)(=O)c3cc(C(=O)O)ccc3OC)ccc2C)cc1,23.4%,-6.8%,x,x,x
N#Cc1nc(COc2ccc(F)cc2)oc1NCCN1CCOCC1,25.7%,-22.3%,11.4%,u,79.4µM*
c1csc(-c2ncc3ccccn23)c1,-2.4%,-28.5%,-0.6%,1.8%,-23.0%[59 µM]
C=CC1=C(C)/C(=C/c2[nH]c(Cc3[nH]c(/C=C4\NC(=O)C(C)=C4C=C)c(C)c3CCC(=O)O)c(CCC(=O)O)c2C)NC1=O,x,x,39.8µM*,x,x
Cc1ccc(N2CC(C(=O)NCc3nnnn3-c3ccc(C)c(C)c3)CC2=O)cc1C (configuration not stated),21.6%[57 µM],-9.7%,x,4.2%,4.2%[59 µM]
CCC(C)(C)C1CCC2(CC1)NC(=S)N(c1ccccc1)N2 (configuration not stated),38.9%,-23.3%,79.4µM*,u,8.91µM*
Cc1ccc(/C=N/NC(=O)NC23CC4CC(CC(C4)C2)C3)o1,u,-35.1%,89.1µM*,19.1%,x
COc1ccc(N2CCN(c3cc(C)c4ccc(C)cc4n3)CC2)cc1,u,u,-7.0%,-38.5%,8.91µM*
CN1CCSc2ccc(C(=O)NCc3cccc(Br)c3)cc21,15.8%,-32.0%,3.3%,-38.2%,2.3%
Cc1ccnc(SCc2cc(=O)c(OC(=O)c3cccs3)co2)n1,32.2%,-14.0%,4.6%,6.0%,-1.8%
CCOC(=O)c1c(NC(=O)c2ccc(C)cc2)sc2c1CC(C)(C)OC2,25.6%,51.3%,25.1µM*,59.1%,15.8%[12.7 µM]
CCCC[N+](C)(C)CCC(=O)NC(C)(C)CS(=O)(=O)[O-],u,56.2µM*,-4.2%,50.1µM*,u
COc1cc(C2c3c(-c4c(C)cc(C)cc4O)n[nH]c3C(=O)N2CCCOC(C)C)cc(OC)c1OC (configuration not stated),-2.8%,-23.9%,x,-9.1%,-0.6%[59 µM]
O=C(O)c1ccccc1-c1ccc(/C=C/c2cc(C(F)(F)F)[nH]c(=O)n2)o1,6.6%,-25.9%,-28.7%,u,39.8µM*
SMILES,HP1b chromo inh,JMJD2A Tudor inh,Sfp PPTase inh,BAZ2B inh,G9a inh
Cn1nc(-c2ccc(Cl)cc2)c2cc(C(=O)NCCN3CCOCC3)sc21,16.5%,-17.9%,-1.3%,8.9%,70.8µM*
COc1ccccc1NS(=O)(=O)c1cc(N)ccc1N1CCCCC1,-26.7%,56.2µM*,11.2µM*,u,3.98µM*
Cc1cc(-c2ccccc2)nc2cc(C(=O)OC(C)C)nn12,17.0%,4.3%,5.4%,12.5%,-6.4%[0.501 µM]
Cc1cc2c(cc1NS(=O)(=O)c1cccc(C#N)c1)n(C)c(=O)c(=O)n2C,61.6%,-8.0%,x,-15.6%,10µM*
O=C(Cn1c(-c2cccs2)cc2ccccc21)NCCCN1CCN(c2cccc(Cl)c2)CC1,37.3%,u,x,25.1µM*,u
CCCS(=O)(=O)N1CCN(Cc2ccccc2C(F)(F)F)CC1,u,20µM*,50.1µM*,-111.1%,10µM*
Cc1cc(N=Nc2ccc(Cl)cc2)cc(CN2CCCC2)c1O,20µM*,28.2µM*,-12.0%,10µM*,x
COc1ccc(NC(=O)CSC2CCCCC2)cc1,30.3%,-9.6%,-2.6%,7.8%,-45.2%[12.7 µM]
CC1(C)NC(=O)N(CCCCOc2cccc(C(F)(F)F)c2)C1=O,15.2%,-8.2%,5.3%,4.3%,-4.8%[59 µM]
NCCN(Cc1ccc(Cl)c(Cl)c1)c1ccc(Br)cn1,22.6%,-22.4%,x,x,x
CC(=O)Nc1sc(N/N=C/c2ccc(O)cc2)nc1-c1ccc(C)cc1,39.8µM*,44.7µM*,-2.5%,u,12.6µM*
Cc1csc(=Nc2ccccc2)n1Cc1ccco1,u,44.7µM*,-20.1%,63.1µM*,39.8µM*
O=C(CN1CCC(NC(=O)C2CCCCC2)CC1)Nc1ccccc1,-26.9%[57 µM],0.891µM*,x,x,x
Cc1cccc(-c2noc(-c3ccccc3C(=O)NCc3ccco3)n2)c1,4.7%,u,39.8µM*,50.1µM*,u
COC(=O)CC1Oc2ccccc2N(Cc2ccc(C)cc2)C1=O (configuration not stated),18.1%,-24.7%[11.4 µM],u,3.9%,-8.3%[59 µM]
Clc1ccc(C2NCCc3sccc32)cc1 (configuration not stated),20.2%,-10.4%,-9.7%,-0.7%,2.4%
COc1ccc(C(=O)c2ccc(OC)cc2OC)cc1,42.7%,2.8%,6.9%,0.2%,x
Cc1cc(C)[n+](-c2ccc(C(C)C)cc2)c2[nH]c(=O)[nH]c(=O)c12,36.6%,-11.0%,26.9%,-0.7%,u
CN(C)CCCn1c(SCC(=O)N2c3ccccc3Sc3ccccc32)nc2ccccc2c1=O,u,u,u,u,39.8µM*
Cc1ccc(Nc2nc(N)c(C#N)c(CC#N)c2C#N)cc1,31.1%,-19.0%,17.1%,-11.1%,21.3%[59 µM]
Cn1nnc(NC(=O)c2ccccc2F)n1,13.4%,-11.8%,3.2%,-3.4%,-9.3%
CCOc1ccccc1CNC(=O)c1cn(-c2ccc(OC)cc2)c(=O)c2ccccc12,18.1%,-16.1%,x,u,u
O=C(Cc1ccc(Cl)cc1)NN1C(=O)c2ccccc2C1=O,3.0%,-14.8%,9.0%,4.5%,8.1%[59 µM]
